PubChem BioAssay AID449762 (Southern Research Specialized Biocontainment Screening …, 2010)
In all, about 330,000 compounds went through this assay and about 1,900 (0.58%) were called active. About 4% were inconclusive and are not listed. Not all results are given here. Measured potencies and affinities stand elsewhere. Values without a mark were called inactive. No stated cut-off is given here; in the data, inconclusive means inhibition above about 70% without an active follow-up result; inactive means below that.

experiment: M. tuberculosis growth inhibition, HTS (AID 449762);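 further: bacterial growth assessed after seven days of incubation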; conditions: M. tuberculosis H37Rv growth inhibition, 7H9 media; at 25 µM; hits give high values

Row | SMILES | inhibition
1 | NC(=O)CCN(Cc1ccccc1)S(=O)(=O)c1ccccc1 | -1.39%
2 | CCCCNC(=O)COC(=O)CNC(=O)c1cc(Cl)cc([N+](=O)[O-])c1 | 6.26%
3 | C=CCn1cnc2c(oc3ccccc32)c1=O | 0.22%
4 | c1ccc(CNc2ncnc3c2cnn3-c2ccccc2)cc1 | -6.95%
5 | CCN1CCN(c2ncnc3c2cnn3-c2ccccc2)CC1 | -10%
6 | c1ccc(-n2ncc3c(N4CCCCC4)ncnc32)cc1 | -3.33%
7 | CCCCNc1ncnc2c1cnn2-c1ccccc1 | 11.5%
8 | CC(C)(C)c1ccc(-c2noc(C(=O)NN)n2)cc1 | -2.97%
9 | NS(=O)(=O)c1ccc(NC(=O)COC(=O)CN2C(=O)C3CC=CCC3C2=O)cc1 (stereo not drawn) | -21.8%
10 | Cn1cc(C(=O)c2ccc(F)cc2)cc1-c1nc2ccccc2n1C | 65.4%
11 | Cn1cc(C(=O)c2ccccc2)cc1-c1nc2ccccc2n1C | 24.3%
12 | O=C(COC(=O)c1ccccn1)Nc1ccc2c(c1)OCCO2 | -1.75%
13 | CNC(=O)COc1ccc(Nc2nnc(-c3ccc(C)c(S(N)(=O)=O)c3)c3ccccc23)cc1 | 3.37%
14 | CC(=O)c1ccc(NC(=O)C(C)OC(=O)c2cccc(-n3cnnn3)c2)cc1 (stereo not drawn) | -2.06%
15 | CCOC(=O)c1cn(Cc2ccc(Cl)cc2Cl)c2cc(C)nn2c1=O | -10.3%
16 | CCCCCc1ccc(-c2cn(Cc3ccc(C)cc3)nn2)cc1 | 2.43%
17 | COc1ccc(-c2cn(Cc3cccc(OC)c3)nn2)cc1 | -1.15%
18 | CCN(C(=O)COC(=O)c1cc(-c2ccc3cc(OC)ccc3c2)nc2ccccc12)C1CCS(=O)(=O)C1 (stereo not drawn) | 12.4%
19 | CN1N=C(/C=C/c2ccccc2)CCC1=O | -6.09%
20 | COC1C(OC(=O)c2ccc(C)[nH]2)C(O)C(Oc2ccc3c(O)c(NC(=O)c4ccc(O)c(CC=C(C)C)c4)c(=O)oc3c2Cl)OC1(C)C (stereo not drawn) | -2.53%

Row | SMILES | inhibition
21 | Cc1c(O)ccc2c(O)c(NC(=O)c3ccc4c(c3)CCC(C)(C)O4)c(=O)oc12 | 1.87%
22 | COc1ccc([C@H]2CC(=O)C=C(c3cccc(CO)c3)C2)cc1 | -3.53%
23 | COc1cc(NC(=O)C/C(C)=N/NC(=O)c2cccc(O)c2)c(OC)cc1Cl | -0.8%
24 | COc1cc(NC(=O)C/C(C)=N/NC(=O)Cc2ccccc2)c(OC)cc1Cl | 9.08%
25 | COc1ccc(NS(=O)(=O)c2ccc(NC(=O)C3CCCO3)cc2)cc1 (stereo not drawn) | -9.85%
26 | COc1cccc(C2(C)NC(=O)N(CC(=O)Nc3ccc(N4CCOCC4)cc3)C2=O)c1 (stereo not drawn) | -10%
27 | CCCCOc1cccc(C(=O)Nc2ccc(NC(=O)c3cccs3)cc2)c1 | 2.91%
28 | Cn1c(CNc2ccc(O)cc2)nc2ccccc21 | -0.5%
29 | Cc1ccccc1NCc1nc2ccccc2n1C | 2.8%
30 | CC(=O)Nc1ccc(S(=O)(=O)Nc2ccc(N3CCOCC3)cc2)cc1 | 1.49%
31 | CC(=O)Nc1ccc(N2CCCCC2)cc1 | 1.6%
32 | O=C(O)c1cccc(N2C(=O)C3C4C=CC(C4=C(c4ccccc4)c4ccccc4)C3C2=O)c1 (stereo not drawn) | 4.23%
33 | CC(=O)C[C@@H](O)CC(=O)[C@@H]1OC(=O)CCCCCCCCc2ccccc21 | 0.55%
34 | CCC(C)(C)NC(=O)C(c1ccncc1)N(Cc1ccc(C)cc1)C(=O)c1csnn1 (stereo not drawn) | -0.23%
35 | N#CCNc1ccc([N+](=O)[O-])cc1C#N | 2.63%
36 | COc1cc2c(cc1OC)C(C)N(C(=O)c1cc3c(s1)-c1c(C)cccc1OC3)CC2 (stereo not drawn) | 60.6%
37 | Cc1ccc(C(=O)N/C(=C/c2ccco2)C(=O)O)cc1 | 0.79%
38 | Cc1ccc(C(=O)N/C(=C\c2cccc([N+](=O)[O-])c2)C(=O)OCN2C(=O)c3ccccc3C2=O)cc1 | 9.25%
39 | NN/C(=C\[N+](=O)[O-])Nc1ccccc1 | 69.9%
40 | CS/C(=C\[N+](=O)[O-])Nc1ccc(Cl)cc1 | 55.3%

Row | SMILES | inhibition
41 | CC(Sc1nnc(-c2cccs2)n1-c1ccccc1)C(=O)NCc1ccc2c(c1)OCO2 (stereo not drawn) | -16.1%
42 | CCCCOc1ccc(C(=O)Nc2ccc(N3CCN(C(=O)C(C)C)CC3)cc2)cc1 | 11.1%
43 | Cc1cc(OC2CCCCC2)nc(-c2ccccc2O)n1 | -9.08%
44 | Cc1cc(Nc2ccccc2Cl)nc(-c2ccccc2O)n1 | 57.3%
45 | O=C(Cn1nc(Cl)nc1Cl)c1ccc2c(c1)OCCO2 | 60.7%
46 | O=C(Cn1ncc(Cl)c(Cl)c1=O)N1CCOCC1 | 2.21%
47 | CCOC(=O)c1sc(=NC(=O)c2ccc(C)c(C)c2)n(C)c1C | 31.6%
48 | O=C(N/N=C/c1cccnc1)c1sc2ccccc2c1Cl | 66%
49 | O=C(N/N=C/c1c[nH]c2ccccc12)c1sc2ccccc2c1Cl | 1.35%
50 | CC(=O)NCCc1nc2cc(NC(=O)c3ccccc3Cl)ccc2n1C | -3.12%
51 | Cc1cc(C(C)(C)C)oc1C(=O)OCC(=O)NC1CCCCC1 | 7.47%
52 | CS(=O)(=O)N1c2ccccc2[C@]2([C@@]34C[C@H]5C(=O)N[C@@H](Cc6ccccc6)C(=O)N5[C@@H]3N(S(C)(=O)=O)c3ccccc34)C[C@H]3C(=O)N[C@@H](Cc4ccccc4)C(=O)N3[C@H]12 | -2.63%
53 | CN1C(=O)[C@@H]2C[C@@]3([C@@]45C[C@H]6C(=O)N(C)[C@@H](Cc7ccccc7)C(=O)N6[C@@H]4Nc4ccccc45)c4ccccc4N[C@H]3N2C(=O)[C@@H]1Cc1ccccc1 | 11.8%
54 | CCCCC1S/C(=N/N=C/c2ccco2)NC1=O (stereo not drawn) | 4.46%
55 | Cc1ccc(Cn2ccsc2=NC(=O)COC(=O)C(C)C)cc1 | -7.15%
56 | CCC(=O)OCC(=O)N=c1sccn1Cc1ccc(C)cc1 | 6.77%
57 | CN(Cc1nc2ccccc2[nH]1)C(=O)C1CCC(=O)N(CCc2cccc(F)c2)C1 (stereo not drawn) | -0.88%
58 | COc1ccccc1CN1CC(C(=O)N(C)CCc2nc3ccc(F)cc3[nH]2)CCC1=O (stereo not drawn) | 8.31%
